Results on three molecules are retold here after PubChem BioAssay (EPA / NIEHS).

In general, AC50 refers to the concentration at which the activity in the assay is half-maximal.

The source made the active and inactive calls. Rule for the calls: active = hit-call score of the fitted dose curve at least 0.9, where 1 is the maximum; inactive = score below 0.9.

What all share (conditions): mRNA level, 48 h; actives raise or lower the signal
Read-out in one experiment: BCL2L11 (gene 10018)
As to the kind of experiment: LTEA_HepaRG_BCL2L11: Life Technologies and Expression Analysis (LTEA) Assay for Bcl-2 (BCL2L11) gene using HepaRG (AID 2283473). The method, boiled down:
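Cells were plated, cultured 48 h, switched to serum-free induction medium, then dosed in duplicate for 48 h at eight half-log concentrations up to 100 uM. Lysates underwent RNA isolation and TaqMan qRT-PCR; gain or loss versus DMSO was fitted.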

Read-out in experiment [1]: Apolipoprotein A-V (APOA5) gene, APOA5 (gene 116519)
As to the kind of experiment: LTEA_HepaRG_APOA5: Life Technologies and Expression Analysis (LTEA) Assay for Apolipoprotein A-V (APOA5) gene using HepaRG (AID 2283474). The method, boiled down: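 Human liver HepaRG cells are treated 48 h with test chemicals (100 uM top, half-log dilutions, 0.5% DMSO). APOA5 mRNA induction or loss is measured by qRT-PCR relative to vehicle.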

Read-out in experiment [2]: Apoptosis regulator Bcl-2 (Homo sapiens) (UniProt P10415)
As to the kind of experiment: LTEA_HepaRG_BCL2: Life Technologies and Expression Analysis (LTEA) Assay for Bcl-2 gene using HepaRG (AID 2283475). The method, boiled down:
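Differentiated HepaRG cells in serum-free induction medium were exposed for 48 h to eight half-log concentrations up to 100 uM in 0.5% DMSO, in duplicate. BCL2 mRNA was quantified by TaqMan qRT-PCR normalised to ACTB, GAPDH and POLR2A, with bidirectional fitting versus DMSO.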

Read-out in experiment [3]: Bcl-2 (BID) gene, BID (gene 637)
As to the kind of experiment: LTEA_HepaRG_BID: Life Technologies and Expression Analysis (LTEA) Assay for Bcl-2 (BID) gene using HepaRG (AID 2283476). The method, boiled down:
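Differentiated HepaRG cells in serum-free induction medium were exposed in duplicate for 48 h to eight half-log concentrations up to 100 uM in 0.5% DMSO. BID mRNA was quantified by qRT-PCR, normalized to ACTB, GAPDH and POLR2A.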

Read-out in another experiment: Caspase-3 (Homo sapiens) (UniProt P42574)
As to the kind of experiment: LTEA_HepaRG_CASP3: Life Technologies and Expression Analysis (LTEA) Assay for cysteine-aspartic acid protease (CASP3) using HepaRG (AID 2283477). The method, boiled down: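 In HepaRG liver cells dosed for 48 h at up to 100 uM (eight-point, duplicate), CASP3 expression changes are scored by qRT-PCR. Activity is fitted in both directions with 0.5% DMSO as baseline.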

Read-out in experiment [4]: Cytochrome P450 (CYP24A1), CYP24A1 (gene 1591)
As to the kind of experiment: LTEA_HepaRG_CYP24A1: Life Technologies and Expression Analysis (LTEA) Assay for Cytochrome P450 (CYP24A1) using HepaRG (AID 2283478). The method, boiled down: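 Human liver HepaRG cultures receive each chemical for 48 h across an eight-point half-log series topping at 100 uM in 0.5% DMSO. Induction or suppression of CYP24A1 mRNA is scored relative to vehicle after housekeeping-gene normalization.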

Read-out in experiment [5]: Cytochrome P450 (CYP1A2), CYP1A2 (gene 1544)
As to the kind of experiment: LTEA_HepaRG_CYP1A2: Life Technologies and Expression Analysis (LTEA) Assay for Cytochrome P450 (CYP1A2) using HepaRG (AID 2283479). The method, boiled down: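 Assesses CYP1A2 mRNA in human HepaRG liver cells after 48 h chemical exposure at up to 100 uM. Values come from qRT-PCR with bidirectional curve fitting relative to DMSO.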

Read-out in experiment [6]: cysteine-aspartic acid protease (CASP8), CASP8 (gene 841)
As to the kind of experiment: LTEA_HepaRG_CASP8: Life Technologies and Expression Analysis (LTEA) Assay for cysteine-aspartic acid protease (CASP8) using HepaRG (AID 2283480). The method, boiled down: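 HepaRG, 48 h exposure, duplicate wells; 8 conc, half-log from 100 uM, 0.5% DMSO. Serum-free induction medium. CASP8 mRNA by TaqMan qRT-PCR, norm. ACTB/GAPDH/POLR2A; gain/loss fitted vs DMSO.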

Read-out in experiment [7]: Cytochrome P450 (CYP2B6), CYP2B6 (gene 1555)
As to the kind of experiment: LTEA_HepaRG_CYP2B6: Life Technologies and Expression Analysis (LTEA) Assay for Cytochrome P450 (CYP2B6) using HepaRG (AID 2283481). The method, boiled down: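 Using 48 h treatment of HepaRG cells in serum-free induction medium, concentrations spanned half-log steps from 100 uM in 0.5% DMSO vehicle. CYP2B6 mRNA induction or loss is scored by qRT-PCR against DMSO.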

Read-out in experiment [8]: Cytochrome P450 2C19 (Homo sapiens) (UniProt P33261)
As to the kind of experiment: LTEA_HepaRG_CYP2C19: Life Technologies and Expression Analysis (LTEA) Assay for CYP2C19 using HepaRG (AID 2283482). The method, boiled down: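 Human HepaRG liver cells received test chemicals for 48 h (highest 100 uM, half-log dilutions in 0.5% DMSO). CYP2C19 mRNA induction or loss is read by multiplexed qRT-PCR and fitted in both directions versus vehicle.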

Read-out in a further experiment: CYP2C8 (gene 1558)
As to the kind of experiment: LTEA_HepaRG_CYP2C8: Life Technologies and Expression Analysis (LTEA) Assay for CYP2C8 using HepaRG (AID 2283483). The method, boiled down:
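CYP2C8 mRNA induction or loss, by qRT-PCR normalized to ACTB/GAPDH/POLR2A, is read in HepaRG cells after 48 h treatment. Concentrations run from 100 uM down in half-log dilutions, with 0.5% DMSO as vehicle and baseline.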

Read-out in the next experiment: CYP2C9 (gene 1559)
As to the kind of experiment: LTEA_HepaRG_CYP2C9: Life Technologies and Expression Analysis (LTEA) Assay for CYP2C9 using HepaRG (AID 2283484). The method, boiled down: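 Cells plated 48 h, switched to serum-free induction medium, then treated in duplicate for 48 h at eight concentrations (max 100 uM, 0.5% DMSO). RNA then analysed by qRT-PCR for CYP2C9; curves fitted in both directions relative to DMSO.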

Read-out in another experiment: CYP2E1 (gene 1571)
As to the kind of experiment: LTEA_HepaRG_CYP2E1: Life Technologies and Expression Analysis (LTEA) Assay for CYP2E1 using HepaRG (AID 2283485). The method, boiled down: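 HepaRG cells in serum-free induction medium exposed 48 h to test chemicals, 8 half-log concentrations up to 100 uM in 0.5% DMSO, duplicate. CYP2E1 mRNA by qRT-PCR, normalized to ACTB, GAPDH, POLR2A; bidirectional fit versus DMSO.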

Read-out in a further experiment: CYP4A11 (gene 1579)
As to the kind of experiment: LTEA_HepaRG_CYP4A11: Life Technologies and Expression Analysis (LTEA) Assay for CYP4A11 using HepaRG (AID 2283486). The method, boiled down: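 Readout is CYP4A11 mRNA induction or suppression (qRT-PCR, ACTB/GAPDH/POLR2A normalization) in human HepaRG cells after 48 h chemical treatment, concentrations to 100 uM in 0.5% DMSO, fitted bidirectionally against vehicle.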

Read-out in experiment [9]: Cytochrome P450 3A4 (Homo sapiens) (UniProt P08684)
As to the kind of experiment: LTEA_HepaRG_CYP3A4: Life Technologies and Expression Analysis (LTEA) Assay for CYP3A4 using HepaRG (AID 2283487). The method, boiled down:
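Differentiated HepaRG cells in serum-free induction medium exposed in duplicate for 48 h to 8 half-log concentrations up to 100 uM in 0.5% DMSO. CYP3A4 mRNA measured by qRT-PCR normalized to ACTB, GAPDH and POLR2A; bidirectional fit versus DMSO.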

Read-out in experiment [10]: DNA damage-inducible transcript 3 (DDIT3), DDIT3 (gene 1649)
As to the kind of experiment: LTEA_HepaRG_DDIT3: Life Technologies and Expression Analysis (LTEA) Assay for DNA damage-inducible transcript 3 (DDIT3) using HepaRG (AID 2283488). The method, boiled down: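 Differentiated human HepaRG cells in serum-free induction medium were exposed in duplicate for 48 h to 8 concentrations (top 100 uM, half-log steps, 0.5% DMSO). DDIT3 mRNA measured by TaqMan qRT-PCR, normalized to ACTB/GAPDH/POLR2A; bidirectional fit versus DMSO.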

Read-out in experiment [11]: Pro-epidermal growth factor (Homo sapiens) (UniProt P01133)
As to the kind of experiment: LTEA_HepaRG_EGF: Life Technologies and Expression Analysis (LTEA) Assay for Epidermal growth factor (EGF) using HepaRG (AID 2283489). The method, boiled down: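 EGF expression changes in human HepaRG cells are scored by bidirectional fitting relative to 0.5% DMSO controls. Chemicals are tested at eight half-log concentrations up to 100 uM for 48 h in serum-free induction medium.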

Read-out in experiment [12]: Early growth response protein 1 (EGR1) transcription factor, EGR1 (gene 1958)
As to the kind of experiment: LTEA_HepaRG_EGR1: Life Technologies and Expression Analysis (LTEA) Assay for Early growth response protein 1 (EGR1) transcription factor using HepaRG (AID 2283490). The method, boiled down: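 Read-out is EGR1 mRNA level by qRT-PCR, normalized to three housekeeping genes and analysed for gain or loss of signal against 0.5% DMSO. Source cells: human HepaRG, treated 48 h at up to 100 uM in half-log dilutions.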

Read-out in experiment [13]: Ezrin (EZR), EZR (gene 7430)
As to the kind of experiment: LTEA_HepaRG_EZR: Life Technologies and Expression Analysis (LTEA) Assay for Ezrin (EZR) using HepaRG (AID 2283491). The method, boiled down: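 Differentiated human HepaRG cells, 48 h after plating, were exposed in serum-free induction medium for 48 hours to eight half-log concentrations up to 100 uM in 0.5% DMSO. EZR mRNA was measured by TaqMan qRT-PCR, normalized to ACTB, GAPDH and POLR2A, and fitted bidirectionally against DMSO.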

Read-out in experiment [14]: Cytochrome P450 3A7 (Homo sapiens) (UniProt P24462)
As to the kind of experiment: LTEA_HepaRG_CYP3A7: Life Technologies and Expression Analysis (LTEA) Assay for CYP3A7 using HepaRG (AID 2283492). The method, boiled down:
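Cells were thawed, plated, cultured 48 h, then treated for a further 48 h with chemicals (eight-point half-log series from 100 uM, 0.5% DMSO). RNA was isolated and CYP3A7 expression quantified by qRT-PCR normalised to ACTB, GAPDH and POLR2A.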

Caspase-3 (Homo sapiens), sequence (P42574 whole entry, looked up): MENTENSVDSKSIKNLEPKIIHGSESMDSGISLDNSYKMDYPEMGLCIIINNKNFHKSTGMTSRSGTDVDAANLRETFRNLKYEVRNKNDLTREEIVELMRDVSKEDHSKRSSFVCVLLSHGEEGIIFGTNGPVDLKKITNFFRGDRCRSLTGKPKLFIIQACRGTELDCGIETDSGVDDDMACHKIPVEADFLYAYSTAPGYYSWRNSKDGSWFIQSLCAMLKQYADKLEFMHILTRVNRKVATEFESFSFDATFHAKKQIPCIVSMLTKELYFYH
Apoptosis regulator Bcl-2 (Homo sapiens), sequence (P10415 whole entry, looked up): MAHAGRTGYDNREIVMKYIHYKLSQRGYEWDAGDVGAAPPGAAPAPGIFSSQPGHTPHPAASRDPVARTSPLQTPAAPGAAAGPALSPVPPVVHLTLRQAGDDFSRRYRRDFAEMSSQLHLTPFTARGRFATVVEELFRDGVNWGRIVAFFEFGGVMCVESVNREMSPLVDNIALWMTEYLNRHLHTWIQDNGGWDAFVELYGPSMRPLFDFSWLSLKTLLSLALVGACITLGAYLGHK
Cytochrome P450 3A7 (Homo sapiens), sequence (P24462 whole entry, looked up): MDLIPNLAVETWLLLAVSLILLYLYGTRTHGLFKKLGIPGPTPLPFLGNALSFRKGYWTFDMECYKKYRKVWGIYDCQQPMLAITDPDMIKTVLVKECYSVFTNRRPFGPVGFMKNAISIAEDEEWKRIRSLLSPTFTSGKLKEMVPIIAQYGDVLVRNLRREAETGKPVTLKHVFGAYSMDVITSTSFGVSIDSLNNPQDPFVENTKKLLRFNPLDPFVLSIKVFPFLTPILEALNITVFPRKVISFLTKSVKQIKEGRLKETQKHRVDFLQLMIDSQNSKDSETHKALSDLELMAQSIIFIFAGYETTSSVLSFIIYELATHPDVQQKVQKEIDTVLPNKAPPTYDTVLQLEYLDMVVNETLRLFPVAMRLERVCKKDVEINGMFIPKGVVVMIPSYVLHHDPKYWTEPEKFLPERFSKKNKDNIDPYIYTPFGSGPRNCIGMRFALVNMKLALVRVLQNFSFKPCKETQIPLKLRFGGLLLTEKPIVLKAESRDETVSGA
Cytochrome P450 2C19 (Homo sapiens), sequence (P33261 whole entry, looked up): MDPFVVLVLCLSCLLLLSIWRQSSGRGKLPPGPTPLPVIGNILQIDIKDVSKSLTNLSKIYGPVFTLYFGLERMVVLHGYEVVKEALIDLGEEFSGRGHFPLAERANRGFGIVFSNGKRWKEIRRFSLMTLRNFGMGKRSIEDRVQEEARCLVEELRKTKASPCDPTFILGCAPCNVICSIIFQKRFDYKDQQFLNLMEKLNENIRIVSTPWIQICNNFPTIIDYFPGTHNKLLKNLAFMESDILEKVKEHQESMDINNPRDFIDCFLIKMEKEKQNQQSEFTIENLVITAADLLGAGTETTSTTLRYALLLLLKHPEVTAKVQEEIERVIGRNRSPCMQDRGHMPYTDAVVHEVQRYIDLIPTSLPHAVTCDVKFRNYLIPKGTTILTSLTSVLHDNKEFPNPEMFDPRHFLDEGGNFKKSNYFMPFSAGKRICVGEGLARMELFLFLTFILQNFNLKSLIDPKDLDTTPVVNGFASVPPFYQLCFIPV
Cytochrome P450 3A4 (Homo sapiens), sequence (P08684 whole entry, looked up): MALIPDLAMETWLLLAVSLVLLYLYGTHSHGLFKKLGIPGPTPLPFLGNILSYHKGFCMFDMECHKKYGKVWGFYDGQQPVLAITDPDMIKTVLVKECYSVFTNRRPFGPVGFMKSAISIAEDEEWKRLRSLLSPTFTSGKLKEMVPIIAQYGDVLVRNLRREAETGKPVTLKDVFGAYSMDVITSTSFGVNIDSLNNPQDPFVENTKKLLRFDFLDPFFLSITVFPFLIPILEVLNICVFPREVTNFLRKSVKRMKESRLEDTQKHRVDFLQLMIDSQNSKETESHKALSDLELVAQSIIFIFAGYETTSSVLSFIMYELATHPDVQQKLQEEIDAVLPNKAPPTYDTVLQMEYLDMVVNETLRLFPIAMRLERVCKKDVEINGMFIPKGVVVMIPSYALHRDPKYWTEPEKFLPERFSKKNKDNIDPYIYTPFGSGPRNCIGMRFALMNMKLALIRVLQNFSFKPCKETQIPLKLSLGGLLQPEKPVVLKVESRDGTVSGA

Consider `CC(=O)OCCC(C)C`, for which the call (in the experiment with BCL2L11 (gene 10018); in [1]; in experiment [2]; in experiment [3]; in the experiment with Caspase-3 (Homo sapiens); in [4]) was inactive. For the same molecule, the result (in experiment [5]; in [6]; in [7]; in experiment [8]; in the experiment with CYP2C8 (gene 1558); in the experiment with CYP2C9 (gene 1559)) was inactive. Besides, the call (in the experiment with CYP2E1 (gene 1571); with CYP4A11 (gene 1579); in [9]; in experiment [10]; in experiment [11]; in [12]) was inactive. Also, the molecule was classed as inactive in experiment [13] and in experiment [14].
With `COC(=O)CC(=O)OC`, the outcome (with BCL2L11 (gene 10018); in experiment [1]; in [2]; in [3]; in the experiment with Caspase-3 (Homo sapiens); in experiment [4]) was inactive. The call (in experiment [5]; in [6]; with CYP2C8 (gene 1558); with CYP2C9 (gene 1559); with CYP4A11 (gene 1579); in experiment [10]) was inactive. Moreover, the result in [11], in experiment [12] and in [13] was inactive. Moreover, the AC50 was 1.93 µM (active) in [7]; 3.31 µM (active) in experiment [8]; 33 µM (active) in the experiment with CYP2E1 (gene 1571); 2.53 µM (active) in experiment [9]; 3.64 µM (active) in experiment [14].
Regarding `COc1ccc2sc(C(=O)Nc3nnn[nH]3)c(OC(C)C)c2c1`, the half-maximal activity concentration (AC50) with BCL2L11 (gene 10018) was 31.1 µM (active); in [2], 25.2 µM (active); in experiment [5], 15.8 µM (active); in experiment [6], 39.2 µM (active); in [7] it was 87.1 µM (active); in [8], 87 µM (active). The AC50 is 50 µM (active) with CYP2C9 (gene 1559); 91.6 µM (active) in the experiment with CYP2E1 (gene 1571); 13.2 µM (active) in experiment [10]; 22 µM (active) in experiment [11]; 74.8 µM (active) in experiment [12]; 87.2 µM (active) in experiment [14]. The outcome (in [1]; in experiment [3]; with Caspase-3 (Homo sapiens); in experiment [4]; with CYP2C8 (gene 1558); with CYP4A11 (gene 1579)) was inactive. In addition, the call in experiment [9] and in [13] was inactive.
